Consider seven compounds from PubChem BioAssay (NCI).

Among the test systems are NCI-H23 lung; NCI-H226 lung; NCI-H322M lung; HOP-62 NSCLC; NCI-H460 lung; HOP-92 NSCLC; NCI-H522 lung; A549/ATCC NSCLC; 786-0 renal; COLO 205 colon; DU-145 prostate; K-562 leukemia; MALME-3M melanoma; MDA-MB-231 breast; RXF 393 renal; SF-268 CNS; SF-295 CNS; SF-539 CNS; UACC-257 melanoma; M14 melanoma.
Common to all, as to test: NCI-60 one-dose screen, 48 h (100 = growth as untreated, 0 = no growth, -100 = all killed)
Holding throughout (settings): 10 µM unless noted

Compounds without any hit were thinned out: in the full panel of roughly 83,000, 20% have a hit.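 Single-concentration screen, 48 h exposure, 96-well plates. Endpoint: percent growth. Below 10 = active.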 A number with no mark means an inactive call. The source made the active and inactive calls.

`COc1ccc(-c2nnc(N3CCN(C(=O)CN4CCN(c5ccccc5)CC4)CC3)nc2-c2ccc(OC)cc2)cc1`: the growth in the experiment on NCI-H23 lung is 48.3%; with NCI-H226 lung, 46.7%; with NCI-H322M lung, 77.3%; in the experiment on HOP-62 NSCLC it was 58.9%; in the experiment with NCI-H460 lung, 14%; in the experiment on HOP-92 NSCLC, 23.2%. The growth with NCI-H522 lung is 14.2%; in the experiment with A549/ATCC NSCLC, 28%; in the experiment with 786-0 renal, 33.7%; in the experiment on COLO 205 colon, 17.5%; in the experiment on DU-145 prostate, 57.8%; with K-562 leukemia, 4.73% (active). Moreover, the growth is 34.2% with MALME-3M melanoma; 65.1% with MDA-MB-231 breast; -9.53% (active) with RXF 393 renal; 52.8% in the experiment on SF-268 CNS; -23% (active) with SF-295 CNS; 46.6% in the experiment with SF-539 CNS. Further, the growth is 31.2% with UACC-257 melanoma and 49% in the experiment with M14 melanoma.
Turning to `COC(=O)c1ccc(NC(=O)CSc2nc(-c3ccc(F)cc3)nc3ccccc23)cc1`, the growth with NCI-H23 lung was 81.7%; with NCI-H226 lung, 87.4%; with NCI-H322M lung it was 89.5%; with HOP-62 NSCLC, 75.5%; in the experiment with NCI-H460 lung it was 60.7%; with HOP-92 NSCLC, 77.7%. The growth was 76.9% with NCI-H522 lung; 86.1% with A549/ATCC NSCLC; 105% with 786-0 renal; 93.8% in the experiment with COLO 205 colon; 88.7% with DU-145 prostate; 81.2% with K-562 leukemia. Moreover, the growth with MALME-3M melanoma is 60.9%; with MDA-MB-231 breast it was 58.3%; with RXF 393 renal it was 109%; with SF-268 CNS, 75.8%; in the experiment with SF-295 CNS it was 86.2%; in the experiment with SF-539 CNS it was 96.9%. For the same compound, the growth in the experiment with UACC-257 melanoma is 102%; in the experiment on M14 melanoma, 70.2%.
With `COc1ccc2c(c1)C1(C(=O)N2)C(C#N)=C(c2ccccc2)Nc2c1c(-c1ccccc1)nn2-c1ccccc1` (stereo not given), the growth is 51.1% in the experiment with NCI-H23 lung; 101% in the experiment with NCI-H226 lung; 60.4% with NCI-H322M lung; 66.9% with HOP-62 NSCLC; -26.1% (active) in the experiment with NCI-H460 lung; 55.6% with HOP-92 NSCLC. Also, the growth in the experiment with NCI-H522 lung was 85.9%; with A549/ATCC NSCLC, 36.3%; in the experiment with 786-0 renal it was 62.4%; in the experiment on COLO 205 colon it was 60.1%; with DU-145 prostate, 49.8%; in the experiment with K-562 leukemia it was 70.4%. In addition, the growth in the experiment with MALME-3M melanoma was 63.8%; in the experiment on MDA-MB-231 breast, 45.1%; with RXF 393 renal, 64.2%; in the experiment with SF-268 CNS, 52.1%; in the experiment on SF-295 CNS it was 69.7%; with SF-539 CNS it was -3.82% (active). Besides, the growth in the experiment with UACC-257 melanoma was 87.9%; in the experiment with M14 melanoma, 72.2%.
`CC(=O)Nc1c(C(=O)Nc2ccccc2)sc2nc3c(cc12)C(OC(C)=O)CCC3` (stereo not given): the growth with NCI-H23 lung is 98%; with NCI-H226 lung, 92.9%; in the experiment with NCI-H322M lung, 99%; in the experiment on HOP-62 NSCLC, 97.1%; in the experiment on NCI-H460 lung, 108%; in the experiment on HOP-92 NSCLC, 86.9%. Also, the growth in the experiment on NCI-H522 lung was 74.4%; in the experiment with A549/ATCC NSCLC it was 94.2%; in the experiment on 786-0 renal, 71.7%; in the experiment on COLO 205 colon it was 110%; in the experiment with DU-145 prostate it was 105%; in the experiment on K-562 leukemia, 72.1%. Also, the growth is 89.7% in the experiment on MALME-3M melanoma; 101% with MDA-MB-231 breast; 62.1% in the experiment with RXF 393 renal; 97.5% in the experiment on SF-268 CNS; 32.4% in the experiment on SF-295 CNS; 95.8% in the experiment with SF-539 CNS. Besides, the growth was 64.8% with UACC-257 melanoma and 90.3% with M14 melanoma.
Regarding `Nc1c(C(=O)c2ccccc2)sc2nc(-c3cc4ccccc4o3)cc(-c3ccc(Cl)cc3)c12`, the growth in the experiment on NCI-H23 lung is 89.9%; in the experiment with NCI-H226 lung, 112%; in the experiment on NCI-H322M lung, 87%; with HOP-62 NSCLC it was 102%; in the experiment with NCI-H460 lung, 103%; in the experiment with HOP-92 NSCLC, -6.31% (active). The growth was 84.7% in the experiment with NCI-H522 lung; 106% in the experiment with A549/ATCC NSCLC; 107% in the experiment with 786-0 renal; 99.4% in the experiment on COLO 205 colon; 90.8% in the experiment on DU-145 prostate; 102% with K-562 leukemia. Besides, the growth in the experiment with MALME-3M melanoma is 101%; with MDA-MB-231 breast it was 85.5%; with RXF 393 renal it was 113%; with SF-268 CNS it was 94.8%; with SF-295 CNS it was 129%; in the experiment on SF-539 CNS, 105%. In addition, the growth in the experiment on UACC-257 melanoma was 104%; in the experiment with M14 melanoma, 107%.
As for `COc1cc(NC(=O)Nc2cnc(Nc3ccc(N4CCOCC4)cc3)nc2Oc2ccc(F)cc2)cc(OC)c1`, the growth with NCI-H23 lung was 81.2%; in the experiment on NCI-H226 lung it was 88%; with NCI-H322M lung, 97.2%; in the experiment on HOP-62 NSCLC it was 89.5%; in the experiment on NCI-H460 lung, 54.1%; in the experiment on HOP-92 NSCLC, 78.6%. The growth in the experiment with NCI-H522 lung is 92.5%; in the experiment on A549/ATCC NSCLC, 55.6%; in the experiment with 786-0 renal it was 38.8%; with COLO 205 colon, 111%; with DU-145 prostate, 86.3%; with K-562 leukemia it was 72.5%. Further, the growth in the experiment with MALME-3M melanoma was 62.7%; in the experiment with MDA-MB-231 breast it was 87.6%; in the experiment with RXF 393 renal it was 77.8%; in the experiment with SF-268 CNS, 75.8%; in the experiment with SF-295 CNS, 109%; in the experiment with SF-539 CNS, 89.1%. Also, the results for the growth in the experiment on UACC-257 melanoma and in the experiment on M14 melanoma were 78% and 91.7%, respectively.
With `COc1cc(N=Nc2cc(S(=O)(=O)O)cc3cc(S(=O)(=O)O)cc(O)c23)c(C)cc1N=Nc1c(S(=O)(=O)O)cc2cc(Nc3ccccc3)ccc2c1O`, the growth in the experiment with NCI-H23 lung was 99.8%; in the experiment with NCI-H226 lung it was 114%; in the experiment with NCI-H322M lung, 93.7%; in the experiment on HOP-62 NSCLC, 102%; in the experiment on NCI-H460 lung, 106%; with HOP-92 NSCLC, 103%. Further, the growth is 80.1% in the experiment with NCI-H522 lung; 101% in the experiment on A549/ATCC NSCLC; 102% in the experiment on 786-0 renal; 129% in the experiment with COLO 205 colon; 103% in the experiment with DU-145 prostate; 84.6% in the experiment on K-562 leukemia. The growth in the experiment on MALME-3M melanoma is 93.8%; in the experiment on MDA-MB-231 breast, 107%; with RXF 393 renal, 129%; in the experiment on SF-268 CNS, 98.2%; in the experiment with SF-295 CNS it was 109%; in the experiment on SF-539 CNS it was 103%. For the same compound, the results for the growth in the experiment on UACC-257 melanoma and in the experiment with M14 melanoma were 111% and 102%, respectively.
